Measurements from PubChem BioAssay (NCI).
The panel holds about 83,000 compounds, 20% with a hit somewhere; the sample as a whole holds those more often.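 Cell lines were cultured in 96-well plates, exposed to a single compound concentration, and assessed for percent growth 48 hours later.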 Values without a mark were called inactive. The source made the active and inactive calls.

Each molecule was assayed on RPMI-8226 leukemia (assay: NCI-60 one-dose screen, 48 h (100 = growth as untreated, 0 = no growth, -100 = all killed)). Conditions: 10 µM.
Protocol: Growth inhibition of the RPMI-8226 human tumor cell line is measured as a screen for anti-cancer activity. Cells are grown in 96 well plates and exposed to the test compound for 48 hours. Compounds are tested at a single concentration, which is 10^-5 M for most compounds. The reported endpoint is percent growth (GI% or GIPRCNT), where numbers from 0 - 100% represent growth inhibition, and numbers from -100% - 0 represent cell death. For example, a value of 40 represents 60% growth inhibition. A value of 0 means no net growth occurred over the course of the experiment. A value of -40 indicates 40% of cells at the beginning of the experiment died by the end of the experiment. A value of -100 means all cells are dead at the end of the experiment.
NCI-60 Human Tumor Cell Lines Screen was performed using the standard one-dose NCI protocol, which is described in more detail at https://dtp.cancer.gov/discovery_development/nci-60/default.htm.
Compounds with GIPRCNT values below 10 were considered active. Activity score was based on GIPRCNT using the following formula: […]
Score is 0 for GIPRCNT values of 100 or above, 50 for GIPRCNT values of 0, and 100 for GIPRCNT values of -100.
Work on `COC(=O)c1ccc(Cn2ccc(=O)[nH]c2=O)cc1` yielded a growth of 106%.
For `Oc1cc(O)c(Br)cc1Br`, the growth was 99.4%.
Work on `COc1cc(OC)cc(N2CCN(C(=O)Nc3nc4cc(F)ccc4nc3OC)CC2)c1` yielded a growth of 22.7%.
For `CCc1cc2n(n1)-c1ncc(C(=O)OC)cc1Oc1ccccc1-2`, the growth was 93.3%.
For `COc1ccc(-c2nc(-c3nc4ccc(C)cc4[nH]3)c3ccccn23)cc1`, the growth was -6.44% (active).
Molecule `COc1ccc(-c2nc3sc(-c4ccccc4)c(-c4ccccc4)n3c2/C=C/c2ccc(F)cc2)cc1` has a growth of 95.5%.
Molecule `Cn1c(N)c(N=Cc2ccccc2)c(=O)n(C)c1=O` has a growth of 108%.
`Cc1cc(C#Cc2ccccc2)ccc1-n1c(/C=C/c2cc(O)ccc2O)nc2ccccc2c1=O` was tested, and the growth was -18.1% (active).
With `CS(=O)(=O)Nc1ccc([N+](=O)[O-])cc1Oc1ccccc1` the growth was 83.2%.
`CCCCCCCCCCSC(=N)N` (tested in a mixture with another compound) showed a growth of 38%.
`CN(C)c1ccc2c(c1)OC(N)=C(C#N)C2c1ccc2c(c1)CCCN2C` (stereo not given) gave a growth of 34.5%.
With `O=C(CCCC(=O)N/N=C/c1cc(Cl)ccc1O)N/N=C\c1cc(Cl)ccc1O` the growth was 27.3%.
Work on `COc1cc(CSc2nc3ccc(C)cc3c(=O)n2-c2ccccc2)cc(OC)c1OC` yielded a growth of 54.9%.
With `N#CC1C=Cc2c(ccc3ccccc23)N1C(=O)c1ccccc1` (stereo not given) the growth was 38.1%.
With `CCOC(=O)c1ccc(N(C=O)CCC(=O)CCl)cc1` the growth was -20.4% (active).
Molecule `COc1cc(-c2nc3ccccc3[nH]2)ccc1OCC(=O)N=Nc1c(O)[nH]c2ccccc12` has a growth of 25.8%.
`O=S(=O)(O)C1(O)CCCCC1` showed a growth of 81.5%.
Molecule `C[N+]1=C(/C=C/c2ccc(I)cc2)C(C)(C)c2ccccc21` has a growth of 71.8%.
`CCOC(=O)c1sc(NC(=O)c2cc(OC)c(OC)c(OC)c2)nc1C` was tested, and the growth was 83%.
In the case of `Cc1ccc(C(=O)O)c(N)c1C`, the growth is reported as 98.7%.
With `COc1ccc(NC(=O)CCn2cnc3c(cc(-c4ccccc4)n3-c3ccccc3)c2=O)cc1` the growth was 93.4%.
In the case of `Cc1nc2ccc(-n3c(-c4ccc(Cl)cc4)nc4ccccc4c3=O)cc2n1Cc1ccccc1`, the growth is reported as 64.6%.
`COc1ccc(C2CC(c3ccc(-c4ccccc4)cc3)=NN2c2ccc(S(N)(=O)=O)cc2)cc1` (stereo not given) showed a growth of 57.2%.
With `COc1ccc2c(c1)/C(=C/c1cc(OC)c(OC)c(OC)c1)C(=O)N2C` the growth was -25.2% (active).
`COc1cc(Cn2c(-c3ccccc3)cc3c2-c2oncc2CC3)cc(OC)c1` gave a growth of 34.8%.
Work on `Clc1ccc(-c2nc(-c3cccs3)cn3ccnc23)cc1` yielded a growth of 64.7%.
For `COc1nc2c(c(=O)[nH]1)C(c1ccc(Oc3ccnc4cc(Cl)ccc34)c(OC)c1)C=C(c1cc(OC)c(OC)c(OC)c1)N2` (stereo not given), the growth was 94.5%.
With `COc1ccc(C2C=C(c3ccc(OC)c(OC)c3)N=C3SC=CN32)c(Br)c1` (stereo not given) the growth was -12.4% (active).
In the case of `COc1cc(CSc2nc3ccc(Cl)cc3c(=O)n2Cc2ccccc2)cc(OC)c1OC`, the growth is reported as 68.7%.
`CCCCCc1cc[n+](CC(=O)c2ccc(Cl)cc2)cc1` gave a growth of 91.5%.
`CCCCCCOc1ccc(/C=C/C(=O)c2ccc(B(O)O)cc2)cc1` was tested, and the growth was 46.2%.
`O=S(=O)(NC1c2ccccc2Oc2ccccc21)c1ccccc1` gave a growth of 94.1%.
In the case of `COC1OC2COC(c3ccccc3)OC2C(=O)C1NC(=O)c1ccccc1` (stereo not given), the growth is reported as 97.3%.
`Oc1ccccc1-c1nnc(Cn2c(Cc3cccc4ccccc34)nc3ccccc32)o1` was tested, and the growth was 95.8%.
Molecule `COc1ccc(CSc2nc3cc(OC)c(OC)cc3c(=O)n2-c2ccc(OC)cc2OC)cc1` has a growth of 63.7%.
Work on `COc1ccc(-c2nnc(SC/C(=N\O)c3ccccc3)o2)cc1` yielded a growth of 88.8%.
Work on `COc1ccc(C2C=C(c3ccc(Cl)cc3)N=C3SC=CN32)c(Br)c1` (stereo not given) yielded a growth of 52.3%.
`C[C@]12CC[C@H]3[C@@H](CCC4=CC(=O)CC[C@@]43C)[C@@H]1CC[C@@H]2c1csc(N)n1` gave a growth of 19.1%.
Molecule `CC(C)CCN(CCCNc1c2c(nc3cc(Cl)ccc13)CCCC2)CCC(C)C` has a growth of 39.5%.
`O=C1CC[C@@H](C(=O)N[C@H]2CSSC[C@@H](C(=O)N/C=C/c3ccc(O)cc3)NC(=O)[C@H](Cc3ccccc3)NC(=O)[C@@H]3CCCN3C(=O)[C@@H]3CCCN3C2=O)N1` was tested, and the growth was 96.1%.
